# Source: the supplement of paper PMC4466140
# Legend:
# Assay in all cases: SPOT peptide array binding signal intensity (averaged, normalized) (arbitrary units (background-subtracted, floor 0; scale differs between SH3 domains)); higher = stronger binding of the SH3 domain to the peptide
# AgAbp1 = biological target: AgAbp1
# Method in brief: (§1)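 GST-fused SH3 domains, from four yeast species, were produced in E. coli BL21(DE3) and captured on glutathione Sepharose. Membranes of cellulose carrying synthetic 15-mer peptides, in which cysteines had been replaced by serines, were exposed to each domain at 10 μg/ml overnight at 4°C in TBS-based blocking buffer. After anti-GST antibody, an HRP anti-mouse secondary and luminol, spots were imaged and quantified using Genespotter. Binding signal is normalized and background-subtracted spot intensity, averaged over replicates, in arbitrary units that differ between domains.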
# AgBbc1 = biological target: AgBbc1
# Method in brief: as §1
# AgBem1-D1 = biological target: AgBem1-D1
# Method in brief: as §1
# AgBzz1-D1 = biological target: AgBzz1-D1
# Method in brief: as §1
# AgBzz1-D2 = biological target: AgBzz1-D2
# Method in brief: as §1
# AgCyk3 = biological target: AgCyk3
# Method in brief: as §1
# AgFus1 = biological target: AgFus1
# Method in brief: as §1
# AgHof1 = biological target: AgHof1
# Method in brief: as §1
# AgHse1 = biological target: AgHse1
# Method in brief: as §1
# AgLsb1 = biological target: AgLsb1
# Method in brief: as §1
# AgLsb4 = biological target: AgLsb4
# Method in brief: as §1
# AgMyo5 = biological target: AgMyo5
# Method in brief: as §1
# AgNbp2 = biological target: AgNbp2
# Method in brief: as §1
# AgRvs167 = biological target: AgRvs167
# Method in brief: as §1
# AgSho1 = biological target: AgSho1
# Method in brief: as §1
# AgSla1-D1-D2 = biological target: AgSla1-D1-D2
# Method in brief: as §1
# AgSla1-D3 = biological target: AgSla1-D3
# Method in brief: as §1
# CaAbp1-D1 = biological target: CaAbp1-D1
# Method in brief: as §1
# CaAbp1-D2 = biological target: CaAbp1-D2
# Method in brief: as §1
# CaBbc1 = biological target: CaBbc1
# Method in brief: as §1
# CaBem1-D1 = biological target: CaBem1-D1
# Method in brief: as §1
# CaBzz1-D1 = biological target: CaBzz1-D1
# Method in brief: as §1
# CaBzz1-D2 = biological target: CaBzz1-D2
# Method in brief: as §1
# CaCyk3 = biological target: CaCyk3
# Method in brief: as §1
# CaFus1 = biological target: CaFus1
# Method in brief: as §1
# CaHof1 = biological target: CaHof1
# Method in brief: as §1
# CaHse1 = biological target: CaHse1
# Method in brief: as §1
# CaLsb1 = biological target: CaLsb1
# Method in brief: as §1
# CaLsb4 = biological target: CaLsb4
# Method in brief: as §1
# CaMyo5 = biological target: CaMyo5
# Method in brief: as §1
# CaNbp2 = biological target: CaNbp2
# Method in brief: as §1
# CaRvs167 = biological target: CaRvs167
# Method in brief: as §1
# CaRvs167-3 = biological target: CaRvs167-3
# Method in brief: as §1
# CaSho1 = biological target: CaSho1
# Method in brief: as §1
# CaSla1-D1-D2 = biological target: CaSla1-D1-D2
# Method in brief: as §1
# CaSla1-D3 = biological target: CaSla1-D3
# Method in brief: as §1
# ScAbp1 = biological target: ScAbp1
# Method in brief: as §1
# ScBbc1 = biological target: ScBbc1
# Method in brief: as §1
# ScBem1-D1 = biological target: ScBem1-D1
# Method in brief: as §1
# ScBzz1-D1 = biological target: ScBzz1-D1
# Method in brief: as §1
# ScBzz1-D2 = biological target: ScBzz1-D2
# Method in brief: as §1
# ScCyk3 = biological target: ScCyk3
# Method in brief: as §1
# ScFus1 = biological target: ScFus1
# Method in brief: as §1
# ScHof1 = biological target: ScHof1
# Method in brief: as §1
# ScHse1 = biological target: ScHse1
# Method in brief: as §1
# ScLsb1 = biological target: ScLsb1
# Method in brief: as §1
# ScLsb2 = biological target: ScLsb2
# Method in brief: as §1
# ScLsb3 = biological target: ScLsb3
# Method in brief: as §1
# ScLsb4 = biological target: ScLsb4
# Method in brief: as §1
# ScMyo3 = biological target: ScMyo3
# Method in brief: as §1
# ScMyo5 = biological target: ScMyo5
# Method in brief: as §1
# ScNbp2 = biological target: ScNbp2
# Method in brief: as §1
# ScPex13 = biological target: ScPex13
# Method in brief: as §1
# ScRvs167 = biological target: ScRvs167
# Method in brief: as §1
# ScSho1 = biological target: ScSho1
# Method in brief: as §1
# ScSla1-D1-D2 = biological target: ScSla1-D1-D2
# Method in brief: as §1
# ScSla1-D3 = biological target: ScSla1-D3
# Method in brief: as §1
# SpAbp1-D1 = biological target: SpAbp1-D1
# Method in brief: as §1
# SpBbc1 = biological target: SpBbc1
# Method in brief: as §1
# SpBzz1-D1 = biological target: SpBzz1-D1
# Method in brief: as §1
binder,measurement,setting,value
RKNRAPPQRPRFNRE,SPOT peptide array binding signal intensity,AgAbp1,777
same,SPOT peptide array binding signal intensity,AgBbc1,536
same,SPOT peptide array binding signal intensity,AgBem1-D1,379
same,SPOT peptide array binding signal intensity,AgBzz1-D1,248
same,SPOT peptide array binding signal intensity,AgBzz1-D2,220
same,SPOT peptide array binding signal intensity,AgCyk3,7
same,SPOT peptide array binding signal intensity,AgFus1,404
same,SPOT peptide array binding signal intensity,AgHof1,117
same,SPOT peptide array binding signal intensity,AgHse1,469
same,SPOT peptide array binding signal intensity,AgLsb1,267
same,SPOT peptide array binding signal intensity,AgLsb4,71
same,SPOT peptide array binding signal intensity,AgMyo5,2.5
same,SPOT peptide array binding signal intensity,AgNbp2,1890
same,SPOT peptide array binding signal intensity,AgRvs167,8.33
same,SPOT peptide array binding signal intensity,AgSho1,47.5
same,SPOT peptide array binding signal intensity,AgSla1-D1-D2,320
same,SPOT peptide array binding signal intensity,AgSla1-D3,39.2
same,SPOT peptide array binding signal intensity,CaAbp1-D1,976
same,SPOT peptide array binding signal intensity,CaAbp1-D2,788
same,SPOT peptide array binding signal intensity,CaBbc1,945
same,SPOT peptide array binding signal intensity,CaBem1-D1,39
same,SPOT peptide array binding signal intensity,CaBzz1-D1,2100
same,SPOT peptide array binding signal intensity,CaBzz1-D2,1120
same,SPOT peptide array binding signal intensity,CaCyk3,642
same,SPOT peptide array binding signal intensity,CaFus1,706
same,SPOT peptide array binding signal intensity,CaHof1,0.5
same,SPOT peptide array binding signal intensity,CaHse1,89.8
same,SPOT peptide array binding signal intensity,CaLsb1,7
same,SPOT peptide array binding signal intensity,CaLsb4,646
same,SPOT peptide array binding signal intensity,CaMyo5,9.25
same,SPOT peptide array binding signal intensity,CaNbp2,1020
same,SPOT peptide array binding signal intensity,CaRvs167,26.5
same,SPOT peptide array binding signal intensity,CaRvs167-3,28.5
same,SPOT peptide array binding signal intensity,CaSho1,117
same,SPOT peptide array binding signal intensity,CaSla1-D1-D2,752
same,SPOT peptide array binding signal intensity,CaSla1-D3,15
same,SPOT peptide array binding signal intensity,ScAbp1,369
same,SPOT peptide array binding signal intensity,ScBbc1,290
same,SPOT peptide array binding signal intensity,ScBem1-D1,112
same,SPOT peptide array binding signal intensity,ScBzz1-D1,46
same,SPOT peptide array binding signal intensity,ScBzz1-D2,26
same,SPOT peptide array binding signal intensity,ScCyk3,88
same,SPOT peptide array binding signal intensity,ScFus1,209
same,SPOT peptide array binding signal intensity,ScHof1,2.5
same,SPOT peptide array binding signal intensity,ScHse1,761
same,SPOT peptide array binding signal intensity,ScLsb1,162
same,SPOT peptide array binding signal intensity,ScLsb2,196
same,SPOT peptide array binding signal intensity,ScLsb3,622
same,SPOT peptide array binding signal intensity,ScLsb4,34.5
same,SPOT peptide array binding signal intensity,ScMyo3,8.5
same,SPOT peptide array binding signal intensity,ScMyo5,10
same,SPOT peptide array binding signal intensity,ScNbp2,4060
same,SPOT peptide array binding signal intensity,ScPex13,128
same,SPOT peptide array binding signal intensity,ScRvs167,192
same,SPOT peptide array binding signal intensity,ScSho1,979
same,SPOT peptide array binding signal intensity,ScSla1-D1-D2,1390
same,SPOT peptide array binding signal intensity,ScSla1-D3,30.2
same,SPOT peptide array binding signal intensity,SpAbp1-D1,634
same,SPOT peptide array binding signal intensity,SpBbc1,25.5
same,SPOT peptide array binding signal intensity,SpBzz1-D1,707
